Test results reported in the supplement of paper PMC6555819.

Tested on: VDR:RXRa (NR concentration 270 nM, RXRa partner concentration 90 nM)
Experiment: PBM binding z-score (relative to random genomic background probes); higher = stronger binding; sequences stand for … in GC…GCGATTGACAGCGTAGAATGAAGG
Description: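 Protein-binding microarray (Agilent 4x180K custom design, double-stranded 60-nt probes: 5' GC cap, 34-nt variable region, 24-nt constant primer region; full probe sequence given). Purified or IVT nuclear receptor:RXRα heterodimers (3:1 NR:RXRα, mostly 270:90 nM) or homodimers were incubated for 1 h in PBS with 2% milk and no ligand, then detected with Alexa488 antibodies. Fluorescence from o1-orientation probes (~5 replicates averaged) was converted to z-scores against 500 random hg19 background probes. Variable regions are seed direct-repeat (DR0–DR5) sites, all their single-nucleotide variants and half-site ablations.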

Sequence | PBM binding z-score
ATCTCTAGGTAAGACTCAGCTCAGTGAAGAACGC | -0.134
TATACAGGGTCAAAGGCCAGAGTGCGAATGTCGA | 4.88
ATCGAAATGTCGACGAGGTGAGTATACACCGTTT | 0.509
GCTTGTAGATCAAGGTTAAGATAGACTAAGCTAA | 0.0807
CCGACTGGGGCAAGGTTACCACAACGCACAGCCA | 0.188
GCTCGGAGGACGAGGTCAGAGCTTTGTCCGTAGA | 2.2
CCTCGCAGGACAGAAGGTCAGAGCTGTCCGCTTT | 0.93
CGTCCAAGGTGAGAGAGGTCAGTGAATGCCGAGT | 5.51
GCAACGAGGGCAAAGTTGATAGCATCTGTCGACG | 1.26
TGAATGAGGTTAAAGCTCAGGGAACGTGGCGTCG | 1.14
ACTAGTTGGACAGCTGAGGTCACACACAATTCGG | 3.85
GGAACGAGAGCAAAGTTGATAGCATCTGTCGACG | -0.413
CCTCGGAGGACAACAGGAGGTCAGCGCTGCCAGA | 2.39
GCATATAGGTAATACAAGGTGACAGTCCGATTGT | 0.313
GCTTACGGGTCAAACGTTATAGCATGAATAGAAT | 3.74
CCTTACGGGTCACGAGGTTATAGTACGACGAGCG | 5.35
ACTATTAGTTGACTTAGTGCAACCGATACGACGC | 0.264
AGAAAGAGGTTATTAAGATCAGGGAATTGCGGTC | 2.57
CGAACTAGGTCAAGGACAGTGTATCTCCGCACGC | 1.78
TCTTTTAGATCAAAGGTTAAGAAAGCCGAAGCCT | 1.51

Sequence | PBM binding z-score
TCTTGTAAATCAGCAGGTTAAGAAAGCTGGCCAA | 0.539
TCACGGAGGACACGAAGGTCAGAGCTTTCCAGAG | 2.33
GGAACGAGGGGAAGTTGATAGCAGAGTTTGATGG | -0.234
CCTATTAGTTGACCATCAGGGCAACCGAAGCTCG | 0.508
TAGCCTAGGTCAGATCGGGCCAGTTTACGCTATA | 0.663
ACTATTAGATGAGACGAGGGCAACCGATAGGTTG | 0.421
CCGACTGGGGCCGAAAGGTTACCATACCATCCGG | 0.789
CTCGAAAGGTCGGTTGAGGTGCGTATACGGATAA | 2.09
GCGACTGTGGCATCAGCAGGTTACCATAACTTAA | -0.319
CCTAGAAGGCCAGGGTCACTCAAGCATTTCGCTT | 2.94
CCGACTGGGGCAAGGTTACCGTAACGCACAGCCA | -0.0549
TCTATTAGTTGAAGGGAAACCGACGAGTCCGTTT | 0.851
TAGCCTAGGTAATGCGGGCCAGTATAGTGTCGGC | -0.839
CGTCAAAGCTCAAGGTAACGTAACAGAAAGCAGC | -0.278
GTTCGGAGGACAAGGTCAGAGCTTTGTCCGTAGA | 1.42
GTACCAAGGTGACTAGGTCGTTGATGAGTAGGCG | 0.346
ATCTCTAGGTAAAGAGAGTTCAGTGAATGCAAAT | 3.33
AATACAGGGTCATCGTAGGCCAGGGTACGCACAG | 5.25
CGTCAAAGTTCAAGGTAAGGTAACAGAAAGCAGC | 3.7
GCGACTGGGGCAAAACAGGTTACCATAAGGTTGG | 0.212
